This is an account of results in PubChem BioAssay (Tox21).

A number with no mark means an inactive call. Inconclusive results are not listed. Activity calls are given as the source filed them. Unless noted, calls follow the shape of the full dose curve.

Experiment [1] is described as follows: Nuclear factor erythroid 2-related factor 2/antioxidant responsive element (Nrf2/ARE) small molecule agonists: qHTS cell viability counter screen in human keratinocytes (AID 1919968; active = well fitted cell-killing curve with a large enough effect in the repeat runs; also: nearly all actives have a fitted effect of over 55% in size; also: potency is read from the fitted curve at half-maximal effect). The method in brief:
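HaCaT ARE reporter line, 1,500 cells/well; 5 h settle, 37 C/5% CO2; cpd in DMSO pinned; 23 h exposure; CellTiter-Fluor, 1 h; fluorescence.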
(qHTS replaces the single test concentration by a dilution series.)

A short description of experiment [2]: Nuclear factor erythroid 2-related factor 2/antioxidant responsive element (Nrf2/ARE) small molecule agonists: luciferase reporter gene qHTS assay in human keratinocytes (AID 1919969). Also: nearly all actives have a fitted effect of over 35% in size. A general note: In a reporter assay the amount or activity of a reporter protein is the signal.
Experiment [3] in a line: G protein-coupled receptor (GPCR) small molecule agonists, calcium flux assay: HEK293 wild type cell line counter screen (AID 1920065). The method, boiled down: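 Kinetic fluorescence at Ex/Em 480/540, recorded every second over 3 min, served as the read-out after compound addition. Each compound was tested at 15 concentrations in triplicate on cells pre-loaded with calcium dye for 1 h.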
A general note: Calcium assays in cells follow changes in intracellular calcium, usually with a dye or a luminescent sensor.

The nature of experiment [4]: p53 small molecule agonists, cell-based qHTS assay with human liver microsomes (AID 1963577).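 Also: p53 response element beta-lactamase reporter cells with liver microsomes plus NADPH.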 The method in brief: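 Metabolically competent format: test substances, human liver microsomes and NADPH (both 0.5 mg/mL final) incubated with p53RE-bla cells 16 h at 37 C. Beta-lactamase reporter signal then quantified by fluorescence.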
The nature of experiment [5]: p53 small molecule agonists, cell-based qHTS assay with rat liver microsomes (AID 1963578). The method in brief: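 Each plate received p53RE-bla cells, then compound, then rat liver microsomes and NADPH (both 0.5 mg/mL final). Plates were held 16 h at 37 C, and beta-lactamase activity was detected with LiveBLAzer over 2 h.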
The nature of experiment [6]: p53 small molecule agonists, cell-based qHTS assay with human liver microsomes: qHTS cell viability counter screen (AID 1963579). Also: nearly all actives have a fitted effect of over 45% in size. The method, boiled down: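 Tox21 library compounds, delivered from DMSO stocks, were tested on p53RE-bla cells together with 0.5 mg/mL human liver microsomes and 0.5 mg/mL NADPH (final) over 16 h at 37 C; CellTiter-Glo luminescence served as the cytotoxicity measure.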

The nature of experiment [7]: p53 small molecule agonists, cell-based qHTS assay with rat liver microsomes: qHTS cell viability counter screen (AID 1963580). Also: nearly all actives have a fitted effect of over 45% in size. The method in brief: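 p53RE-bla HCT-116 cells (4,000/well) rested 5 h at 37 C, then given Tox21 compounds in DMSO with rat liver microsomes (0.5 mg/mL final) plus NADPH (0.5 mg/mL final) for 16 h at 37 C. Viability read by CellTiter-Glo luminescence after 30 min at room temperature.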

Experiment [8] is described as follows: p53 small molecule agonists, cell-based qHTS assay: qHTS cell viability counter screen (AID 1963581). Also: nearly all actives have a fitted effect of over 45% in size. The method in brief:
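HCT-116 p53RE-bla cells, 4,000/well, plated 5 h before compound pin transfer; 16 h at 37 C; bla substrate 2 h RT; then CellTiter-Glo, 30 min RT, luminescence.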

Experiment [9] can be described thus: p53 small molecule agonists, cell-based qHTS assay (AID 1963582; active = well fitted activation curve with a large enough effect in the signal ratio in the repeat runs, not every such curve was filed as active; the % refers to the signal ratio). The method in brief:
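Reporter line: p53RE-bla. Pre-incubation 5 h, 37 C, 5% CO2; compound (DMSO, pin tool) 16 h, 37 C; B/G FRET substrate 2 h RT; fluorescence intensity read.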

The target in experiment [10] is 5-hydroxytryptamine receptor 2A (Homo sapiens) (UniProt P28223). As to the kind of experiment: 5-hydroxytryptamine receptor 2A (HTR2A) small molecule antagonists, cell-based qHTS assay (AID 1963586). Also: nearly all actives have a fitted effect of over 45% in size. The method, boiled down:
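Antagonist-mode intracellular calcium assay: DOI (4 nM) added after 5 min compound pre-incubation at room temperature to dye-loaded HTR2A-CHO cells. Fluorescence followed for 3 min, sampled every second.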

In experiment [11] the target is Muscarinic acetylcholine receptor M1 (Homo sapiens) (UniProt P11229). The experiment is described as follows: Cholinergic receptor muscarinic 1 (CHRM1) small molecule antagonists, cell-based qHTS assay (AID 1963588). Also: nearly all actives have a fitted effect of over 40% in size. The method in brief:
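CHRM1-CHO calcium-flux assay, antagonist mode. Cells were seeded 18 h, dye-loaded 1 h at 37 C and given compound for 5 min at RT, then acetylcholine was added at 50nM. FDSS fluorescence was read 3 min; 15 concentrations, three runs.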

Experiment [12] shares this target. As to the kind of experiment: Cholinergic receptor muscarinic 1 (CHRM1) small molecule agonists, cell-based qHTS assay (AID 1963589). Also: nearly all actives have a fitted effect of over 35% in size. The method, boiled down:
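Human M1 in stable CHO line; 18 h plating, 1 h dye load 37 C; cpd added (agonist mode); Ca2+ fluorescence kinetic read, 1 s intervals; 15 conc, 3 runs.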

A short description of experiment [13]: cAMP Responsive Elements (CRE) small molecule agonists, cell-based qHTS assay (AID 1963590). The method in brief:
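HEK 293T CRE-bla, 2,000 cells/well, 18 h preincubation 37 C/5% CO2; cpds (DMSO) pinned, 3 h; LiveBLAzer B/G FRET substrate, 2 h RT.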

In experiment [14] the target is Beta-2 adrenergic receptor (Homo sapiens) (UniProt P07550). As to the kind of experiment: Adrenergic beta2 receptor (ADRB2) small molecule agonists, cell-based qHTS assay (AID 1963593).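 Also: CHO cells stably overexpressing human ADRB2.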 The method in brief:
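CHO cells stably over-expressing ADRB2 were plated overnight at 37C, then dosed with compounds plus a stimulation mix containing 100uM IBMX and 25uM Ro-20-1724 for 0.5hr at room temperature. cAMP was measured by HTRF competition, 1hr.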

Experiment [15] concerns the target D(2) dopamine receptor (Homo sapiens) (UniProt P14416). As to the kind of experiment: Dopamine D2 receptor (DRD2) small molecule agonists, cell-based qHTS assay (AID 1963594). Also: nearly all actives have a fitted effect of over 35% in size. The method, boiled down: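 HEK293 cells stably expressing DRD2 were cultured 24 h at 37 C, then given Ro20-1724 (0.1 mM final) and compounds for 10 min at room temperature. NKH477 (200nM) was then added for 30 min. cAMP was read by HTRF.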

For experiment [16] the target is unchanged. As to the kind of experiment: Dopamine D2 receptor (DRD2) small molecule antagonists, cell-based qHTS assay (AID 1963595; active = well fitted inhibition curve with a large enough effect in the signal ratio in the repeat runs, with a control signal flat; the % refers to the signal ratio). The method, boiled down:
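Human DRD2 antagonist qHTS measuring cAMP by HTRF. The cells are exposed to compound for 10 min, then to NKH477 (200 nM) and quinpirole (12 nM) for 30 min at RT, with Ro20-1724 (0.1 mM) present throughout.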

Experiment [17] concerns the target 5-hydroxytryptamine receptor 2A (Homo sapiens) (UniProt P28223). As to the kind of experiment: 5-hydroxytryptamine receptor 2A (HTR2A) small molecule agonists, cell-based qHTS assay (AID 1963587). Also: nearly all actives have a fitted effect of over 30% in size. The method in brief: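 HTR2A-CHO cells, plated 18 h at 37 C/5% CO2, dye-loaded 1 h at 37 C; compounds in DMSO added by pin tool (agonist mode). Intracellular calcium flux read as kinetic fluorescence on FDSS over 2 min at 1 s intervals.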

Experiment [18] concerns the target Beta-2 adrenergic receptor (Homo sapiens) (UniProt P07550). The experiment is described as follows: Adrenergic beta2 receptor (ADRB2) small molecule antagonists, cell-based qHTS assay (AID 1963592). Also: series mostly up to about 92 µM; nearly all actives have a fitted effect of over 50% in size. The method, boiled down:
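Cells (CHO, stable ADRB2 overexpression) incubated 18-20hr at 37C; compounds added from DMSO; agonist mix (1nM isoproterenol, 100uM IBMX, 25uM Ro-20-1724) added; 0.5hr RT; d2-cAMP and anti-cAMP-cryptate added; 1hr RT; 665/615 nm read.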

The nature of experiment [19]: cAMP Responsive Elements (CRE) small molecule antagonists, cell-based qHTS assay (AID 1963591; active = well fitted inhibition curve with a large enough effect in the signal ratio in the repeat runs, not every such curve was filed as active; the % refers to the signal ratio). The method in brief: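 Beta-lactamase reporter read by FRET substrate (LiveBLAzer B/G) after 2 h at room temperature. CRE-bla HEK293T cells had received compound plus 0.25 uM (final) NKH477 for 3 h at 37 °C.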

Sequence of 5-hydroxytryptamine receptor 2A (Homo sapiens) (P28223 whole entry, looked up): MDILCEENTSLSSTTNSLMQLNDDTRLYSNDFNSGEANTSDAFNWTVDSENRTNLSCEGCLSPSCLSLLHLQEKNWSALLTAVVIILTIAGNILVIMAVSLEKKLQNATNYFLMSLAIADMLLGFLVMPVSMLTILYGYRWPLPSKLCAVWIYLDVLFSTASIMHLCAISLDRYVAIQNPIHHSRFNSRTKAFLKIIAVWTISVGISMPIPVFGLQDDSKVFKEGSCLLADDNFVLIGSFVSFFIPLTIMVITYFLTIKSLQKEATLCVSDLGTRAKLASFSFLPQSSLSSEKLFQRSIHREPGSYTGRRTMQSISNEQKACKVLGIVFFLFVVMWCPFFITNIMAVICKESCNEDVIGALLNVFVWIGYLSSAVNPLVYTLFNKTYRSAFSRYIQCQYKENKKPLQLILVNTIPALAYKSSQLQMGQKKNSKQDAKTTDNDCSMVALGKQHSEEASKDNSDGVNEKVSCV
Sequence of Muscarinic acetylcholine receptor M1 (Homo sapiens) (P11229 whole entry, looked up): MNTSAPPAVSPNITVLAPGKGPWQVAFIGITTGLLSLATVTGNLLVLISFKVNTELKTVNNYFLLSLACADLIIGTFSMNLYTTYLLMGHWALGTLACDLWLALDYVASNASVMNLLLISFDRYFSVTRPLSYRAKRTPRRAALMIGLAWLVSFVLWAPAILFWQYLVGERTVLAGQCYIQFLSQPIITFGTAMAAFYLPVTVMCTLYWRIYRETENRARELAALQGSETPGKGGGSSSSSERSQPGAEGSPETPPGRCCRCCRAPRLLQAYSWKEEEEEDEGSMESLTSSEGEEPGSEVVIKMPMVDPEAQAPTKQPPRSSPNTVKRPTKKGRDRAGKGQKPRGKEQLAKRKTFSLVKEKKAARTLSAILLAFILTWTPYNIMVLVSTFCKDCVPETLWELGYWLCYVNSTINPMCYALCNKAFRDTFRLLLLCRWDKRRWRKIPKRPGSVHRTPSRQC
Sequence of Beta-2 adrenergic receptor (Homo sapiens) (P07550 whole entry, looked up): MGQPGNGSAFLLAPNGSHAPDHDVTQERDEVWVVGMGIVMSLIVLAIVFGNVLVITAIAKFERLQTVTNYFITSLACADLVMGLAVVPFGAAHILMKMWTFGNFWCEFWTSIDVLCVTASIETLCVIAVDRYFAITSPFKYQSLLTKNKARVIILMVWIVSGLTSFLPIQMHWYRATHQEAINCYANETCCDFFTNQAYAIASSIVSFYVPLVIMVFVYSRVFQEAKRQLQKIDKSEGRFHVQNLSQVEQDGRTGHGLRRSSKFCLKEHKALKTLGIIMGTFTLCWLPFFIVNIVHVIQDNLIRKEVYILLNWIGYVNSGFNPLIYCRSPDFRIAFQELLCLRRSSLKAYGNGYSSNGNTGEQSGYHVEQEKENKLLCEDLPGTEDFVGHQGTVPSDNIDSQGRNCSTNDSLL
Sequence of D(2) dopamine receptor (Homo sapiens) (P14416 whole entry, looked up): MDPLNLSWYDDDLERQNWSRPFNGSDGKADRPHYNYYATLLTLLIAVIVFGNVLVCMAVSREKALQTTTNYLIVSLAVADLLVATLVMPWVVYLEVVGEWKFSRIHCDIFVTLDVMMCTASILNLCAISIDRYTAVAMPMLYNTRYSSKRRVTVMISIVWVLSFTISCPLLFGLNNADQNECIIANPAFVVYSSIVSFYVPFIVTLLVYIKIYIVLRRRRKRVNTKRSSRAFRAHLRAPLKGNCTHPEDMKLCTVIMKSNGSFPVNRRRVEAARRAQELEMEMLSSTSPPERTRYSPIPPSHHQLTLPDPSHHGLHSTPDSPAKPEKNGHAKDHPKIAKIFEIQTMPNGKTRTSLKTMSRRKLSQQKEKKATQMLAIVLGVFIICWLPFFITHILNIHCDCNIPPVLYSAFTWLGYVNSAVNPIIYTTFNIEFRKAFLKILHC

Turning to `CC(C)=CCC[C@@](C)(O)[C@H]1CC=C(C)CC1`, the Potency result in experiment [1], in experiment [2], in experiment [4], in experiment [5], in [6] and in [7] was “inactive” each time. In addition, the Potency result in experiment [8], in [9], in experiment [10], in [11], in experiment [12] and in [13] was “inactive” each time. In addition, the Potency entry in [14], in experiment [15] and in [16] was “inactive” in each case. Further, the result in [3] was inactive.
In the case of `CCCCCCCCCC=O`, the Potency entry in experiment [1], in experiment [2], in [4], in [5], in experiment [6] and in experiment [7] was “inactive” each time. In addition, the Potency result in [8], in experiment [9], in experiment [10], in experiment [17], in experiment [11] and in experiment [12] was “inactive” in each case. In addition, the Potency result in experiment [18], in [14] and in [16] was “inactive” in each case. Besides, the outcome in experiment [3] was inactive.
With `CCN(O)CC`, the Potency entry in [1], in [2], in experiment [4], in experiment [5], in experiment [6] and in experiment [7] was “inactive” each time. The Potency entry in [8], in experiment [9], in experiment [11], in experiment [12], in experiment [13] and in experiment [19] was “inactive” throughout. Besides, the Potency result in experiment [18], in [14] and in experiment [15] was “inactive” throughout. For the same molecule, the outcome in experiment [3] was inactive.
In the case of `Cc1cccc(C)c1OCC(C)N` (configuration not stated), the Potency entry in experiment [1], in [2], in [4], in experiment [5], in experiment [6] and in experiment [7] was “inactive” in each case. For the same molecule, the Potency entry in [8], in experiment [9], in experiment [13], in experiment [14] and in experiment [16] was “inactive” in each case. The outcome in experiment [3] was inactive.
Take `CC(=O)SC[C@@H](Cc1ccccc1)C(=O)NCC(=O)OCc1ccccc1`: the Potency entry in experiment [1], in [2], in [4], in experiment [5], in experiment [6] and in experiment [7] was “inactive” each time. Also, the Potency entry in experiment [8], in experiment [9], in experiment [10], in experiment [17], in experiment [12] and in [13] was “inactive” in each case. For the same molecule, the Potency result in experiment [18], in experiment [15] and in [16] was “inactive” in each case. Besides, in experiment [3], the result was inactive.
Take `CC(C)(O)c1ccccc1CC[C@@H](SCC1(CC(=O)O)CC1)c1cccc(/C=C/c2ccc3ccc(Cl)cc3n2)c1`: the Potency entry in experiment [1], in experiment [2], in [4], in experiment [5], in [6] and in experiment [7] was “inactive” each time. Besides, the Potency entry in experiment [8], in experiment [9], in experiment [13], in [19], in [18] and in experiment [15] was “inactive” in each case. For the same molecule, the outcome in experiment [3] was inactive.
Take `COc1cc(S(=O)(=O)O)c(C)cc1N=Nc1c(O)ccc2cc(S(=O)(=O)O)ccc12`: the Potency in experiment [1] is 24.3 µM (active). For the same molecule, the Potency entry in experiment [2], in experiment [4], in experiment [5], in experiment [6], in experiment [7] and in [8] was “inactive” in each case. Further, the Potency result in [9], in experiment [11], in experiment [12], in experiment [13] and in experiment [19] was “inactive” each time. Further, the result in [3] was inactive.
